The list is not random: actives were taken first. Their share in the collection is about 5%.
SENP8 block-1: SENP8 (human) protease inhibition; Q96LD8; recombinant SENP8, Nedd8 substrate fluorescence; inhibition, % at 20 µM; 0.64% of 360,000 active; AID 602440; in the data active = inhibition mostly above about 40%, no sharp cut-off; inactive = mostly below about 27%
Target sequence (Q96LD8 whole entry, looked up): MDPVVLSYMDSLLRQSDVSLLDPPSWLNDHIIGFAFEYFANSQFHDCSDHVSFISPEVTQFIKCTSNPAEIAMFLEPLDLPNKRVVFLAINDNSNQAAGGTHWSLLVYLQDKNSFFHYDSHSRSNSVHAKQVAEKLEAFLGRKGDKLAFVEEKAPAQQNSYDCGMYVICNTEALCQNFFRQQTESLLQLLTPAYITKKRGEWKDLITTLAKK
SENP8 block-2: SENP8 protease inhibition. Q96LD8. purified SENP8, Z-RLRGG-aminoluciferin cleavage, luminescence. inhibition, % at 10 µM. 1.2% of 330,000 active; in the data active = inhibition above about 50%
AHR act: human AHR activation. 2.5% of 320,000 active. AHR-responsive luciferase reporter cells, luminescence. activation, % at 5 µM. P35869; in the data active = activation above about 47%;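 also: 0% = vehicle wells and 100% = reference agonist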
SENP7 block: blocks the human protease SENP7. inhibition, % at 5 µM. Q9BQF6. 1.5% of 330,000 active. recombinant SENP7, Z-RLRGG-aminoluciferin luminescence, 40 min;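 active = inhibition above about 50% at the single test dose, limit read from the data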;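 also: plate controls were DMSO with enzyme for no effect and no enzyme buffer wells for full effect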
SENP6 block: blocks the human protease SENP6; Q9GZR1; Recombinant SENP6 catalytic domain, aminoluciferin luminescence; inhibition, % at 10 µM; 1.8% of 330,000 active;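 active = inhibition above about 50% at the single tested dose, limit read from the data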;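 also: plate controls were DMSO wells with enzyme for no effect and DMSO wells lacking enzyme for full effect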
EBI2 antag: EBI2 (human) antagonism. P32249. EBI2 beta-arrestin recruitment, luminescence, 7a,25-OHC stimulated. inhibition, % at 5 µM. 0.81% of 360,000 active. AID 651636; in the data active = inhibition above about 38%;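 also: enzyme fragment complementation signal reports receptor beta-arrestin coupling in cells; 0% = agonist plus DMSO wells and 100% = wells without agonist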
An asterisk follows results filed as active; nt = no result shown.

SMILES	SENP8 block-1	SENP8 block-2	AHR act	SENP7 block	SENP6 block	EBI2 antag
COCc1cc(C)nc(Nc2ccccc2OC)c1C#N	-142	-3	52*	2	-13	6
CCNC(=O)C1CCCN(C(=O)C(c2ccccc2)c2ccccc2)CC1 (stereo unspecified)	9	nt	nt	nt	nt	-2
CC(C)Nc1nnc(SCC(=O)N2CCN(C(=O)c3ccco3)CC2)s1	6	2	1	7	-1	6
Cc1ccc(-n2cnc3scc(-c4cccs4)c3c2=O)cc1	-142	2	1	9	-4	7
Cc1cccc(-c2nnn3c2nc(NCCc2ccc(S(N)(=O)=O)cc2)c2ccccc23)c1	-278	-11	50*	-6	-12	-2
CC(=O)n1cc([C@@H]2C=C(C(=O)Nc3ccccc3)O[C@H](OCCCCO)C2)c2ccccc21	-17	4	57*	5	-7	8
O=C(CN1CCc2ccccc2C1)Nc1ccc(Br)cc1	16	2	2	3	2	3
Cc1ccc2c(c1)N=C(c1ccccc1)CC(C(Cl)Cl)=N2	-171	53*	62*	1	74*	11
COC(=O)[C@]12CCCCC=C1N(CCC1=CCCCC1)C(=O)[C@H](CC(=O)NCCc1ccccc1OC)C2	16	nt	nt	nt	nt	20
CC(=O)c1ccc(COC(=O)c2cc3ccccc3oc2=O)cc1	-101	-13	-3	13	4	-7
CCOC(=O)N1CCN(C(=O)c2cccn3c(=O)c4sccc4nc23)CC1	-276	-7	2	-6	5	-15
COc1cc(C(O)c2nc(-c3cccc(C(C)C)c3)cs2)ccc1F (stereo unspecified)	7	nt	nt	nt	nt	-6
O=C(CSc1nnc2ccc(-c3cccnc3)nn12)Nc1ccc(F)cc1	-90	6	61*	-3	2	-6
O=c1c2ccccc2nc2ccc(NCc3cccs3)nn12	-426	-5	19	4	-3	7
Cc1ccc(C(=O)c2c3ccc(C(F)(F)F)cc3nn2CCC(N)=O)cc1	8	-6	65*	3	-1	-24
N#CC1(NC(=O)COc2ccc(C(N)=O)cc2)CCCC1	4	2	-1	2	13	-4
CCOC(=O)c1ccc(NC(=O)c2c(N)n(C)c(=O)n(C)c2=O)cc1	7	-16	-4	8	-4	5
C[C@H](CO)N1C[C@H](C)[C@H](CN(C)S(=O)(=O)c2cccc(C#N)c2)OCc2cnnn2CCCC1=O	-2	nt	nt	nt	nt	-8
O=C1NNC(c2ccccc2)=N/C1=C\c1ccccc1	47*	5	43	6	2	10
CN1CCCN(C(=O)/C=C/c2ccc(F)cc2)CC1	9	-12	1	-5	-6	15
CC(=O)N(C1=C(N)C(=O)c2ccccc2C1=O)c1ccccc1	62*	24	18	19	26	7
O=C(CCC(=O)c1ccccc1)NC1CCCN(Cc2ccccc2F)C1 (stereo unspecified)	16	0	1	4	6	2
c1ccc2c(c1)OCC(c1nnc3sc(-c4ccc5c(c4)OCO5)nn13)O2 (stereo unspecified)	-360	0	48*	4	-38	-5
COc1cccc(C2CC(c3ccc(Br)cc3)=NN2C(=O)c2ccncc2)c1OC (stereo unspecified)	1	-5	-3	-1	5	20
C=CCn1c(SCC#N)nc2sc(CC)cc2c1=O	11	8	1	6	15	-3
SMILES	SENP8 block-1	SENP8 block-2	AHR act	SENP7 block	SENP6 block	EBI2 antag
CCOc1ccccc1CN1[C@@H](c2ccc(OC)cc2)CC(C(=O)OC)(C(=O)OC)[C@H]1c1ccccc1	5	nt	nt	nt	nt	30
Cc1cc2c(cc1C)NC(=O)CC(c1ccccc1)=N2	16	nt	nt	nt	nt	-21
Cc1sc2ncnc(N3CCN(C(=O)c4ccco4)CC3)c2c1C	18	13	55*	14	12	1
COc1ccc(/C=C2/C(=O)N(c3ccccc3)N=C2C)cc1	91*	11	5	47	39	0
Cc1c(C(=O)NC2CCCC2)oc2ccccc12	-4	-6	61*	4	-12	-4
COc1ccccc1CNC(=O)c1oc2ccccc2c1C	5	1	41	-9	8	0
Cc1cc(C)c(-c2cc(NC(=O)CSc3n[nH]c(N)n3)n(-c3ccccc3)n2)cc1C	22	-9	56*	-8	-18	3
COc1cccc2sc(NNC(=O)COc3ccccc3)nc12	4	-4	51*	5	-29	1
CC1(C)CC(=O)C2=C(C1)Nc1ncnn1C2c1cccs1 (stereo unspecified)	-58	1	0	4	15	2
